According to the supplement of paper PMC7695840:
Counter-ions that a name gives are not always drawn.

Key:
[1] = system: Staphylococcus aureus MW2 delta-mecA (mecA-); assay: normalized GFP fluorescence (growth of mecA- strain) (fraction of control range); higher = more growth of mecA- strain; conditions: compound concentration: 150 uM; cefoxitin: subinhibitory; fluorescent label: GFP
Outline: (§1)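 S. aureus MW2 cells, pre-induced, were used as a 1:1 mix of a DsRed strain carrying the gene and a GFP strain lacking it, in LB with a subinhibitory antibiotic dose set each day. At 5 µL/well they were placed onto 150 μM compound (1.5% DMSO) in 1536-well plates, one replicate, and kept unshaken for 20 h at 37 °C, 90% humidity. After DsRed (540/590) and GFP (485/520) reads scaled per plate to single-strain control medians, plates with high untreated ratios and rows with DsRed/GFP >10 were excluded.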

[2] = system: Staphylococcus aureus MW2 (mecA+); assay: normalized DsRed fluorescence (growth of mecA+ strain) (fraction of control range); higher = more growth of mecA+ strain; conditions: compound concentration: 150 uM; cefoxitin: subinhibitory; fluorescent label: DsRed
Outline: as §1

Row | Structure (SMILES) | normalized GFP fluorescence [1] | normalized DsRed fluorescence [2]
1 | COc1ccc2cccc(CCNC(C)=O)c2c1 [Agomelatine] | 0.243 | 0.62
2 | O=c1n(CCCN2CCN(c3cccc(Cl)c3)CC2)nc2ccccn12 | 0.187 | 1.1
3 | Cc1ccc(NC(=O)c2ccc(CN3CCN(C)CC3)cc2)cc1Nc1nc(-c2cccnc2)cs1 [Masitinib (AB1010)] | 0.0914 | 0.633
4 | C[C@H]1O[C@H](O[C@H]2[C@H](O)[C@@H](O)[C@@H](O[C@H]3[C@H](O)[C@@H](O)C(O)O[C@@H]3CO)O[C@@H]2CO)[C@H](O)[C@@H](O)[C@@H]1N[C@H]1C=C(CO)[C@@H](O)[C@H](O)[C@H]1O (stereo not given in full) | 0.505 | 0.683
5 | COC(=O)N[C@H](C(=O)N1CCC[C@H]1c1ncc(-c2ccc(-c3ccc(-c4cnc([C@@H]5CCCN5C(=O)[C@@H](NC(=O)OC)C(C)C)[nH]4)cc3)cc2)[nH]1)C(C)C | 0.242 | 0.788
6 | COc1nc(N)nc2c1ncn2[C@@H]1O[C@H](CO)[C@@H](O)[C@@H]1O [Nelarabine (Arranon)] | 0.298 | 0.855
7 | COc1ccc2c3c1O[C@H]1C[C@@H](O)C=C[C@@]31CCN(C)C2 | 0.508 | 0.677
8 | CC(C)NCC(O)c1ccc(O)c(O)c1 (stereo not given) [Isoprenaline hydrochloride] | 0.458 | 0.758
9 | O=C(O)c1cc(/N=N/c2ccc(S(=O)(=O)Nc3ccccn3)cc2)ccc1O [Sulfasalazine (Azulfidine)] | 0.311 | 0.584
10 | CCCSc1nc(N[C@@H]2C[C@H]2c2ccc(F)c(F)c2)c2nnn([C@@H]3C[C@H](OCCO)[C@@H](O)[C@H]3O)c2n1 [Ticagrelor] | -0.0296 | -0.0335
11 | CCC(=O)OCC(=O)[C@@]1(OC(=O)CC)[C@@H](C)C[C@H]2[C@@H]3CCC4=CC(=O)C=C[C@]4(C)[C@@]3(Cl)[C@@H](O)C[C@@]21C | 0.322 | 0.958
12 | CC(=O)c1ccc2c(c1)N(CCCN(C)C)c1ccccc1S2 | 0.165 | 1.27
13 | C[C@H](CS)C(=O)N1CCC[C@H]1C(=O)O | 0.232 | 0.842
14 | COc1cc(Nc2ncc(F)c(Nc3ccc4c(n3)N(COP(=O)(O)O)C(=O)C(C)(C)O4)n2)cc(OC)c1OC [R788 (Fostamatinib)] | 0.503 | 0.475
15 | CN(C(=O)C(Cl)Cl)c1ccc(OC(=O)c2ccco2)cc1 | 0.156 | 0.938
16 | Cc1cc2nc3c(=O)[nH]c(=O)nc-3n(CC(O)C(O)C(O)COP(=O)(O)O)c2cc1C (stereo not given) | 0.933 | 0.535
17 | CC(C)(Oc1ccc(CCNC(=O)c2ccc(Cl)cc2)cc1)C(=O)O | 0.407 | 0.804
18 | c1cc(CN2CCCNCCNCCCNCC2)ccc1CN1CCCNCCNCCCNCC1 [Plerixafor] | 0.396 | 0.938
19 | CCCc1nc2c(C)cc(-c3nc4ccccc4n3C)cc2n1Cc1ccc(-c2ccccc2C(=O)O)cc1 | 0.106 | 0.194
20 | Cc1c(C(=O)NN2CCCCC2)nn(-c2ccc(Cl)cc2Cl)c1-c1ccc(Cl)cc1 | 0.177 | 0.769
21 | C[N+](C)(C)CCOP(=O)(O)OP(=O)([O-])OC[C@H]1O[C@@H](n2ccc(N)nc2=O)[C@H](O)[C@@H]1O | 0.342 | 0.78
22 | CN(C)CCCN1c2ccccc2Sc2ccc(C(F)(F)F)cc21 | -0.00501 | 1.49
23 | CC(=O)O[C@]1(C(C)=O)CC[C@H]2[C@@H]3C=C(Cl)C4=CC(=O)[C@@H]5C[C@@H]5[C@]4(C)[C@H]3CC[C@@]21C | 0.239 | 0.593
24 | CO[C@H]1C[C@@H]2CC[C@@H](C)[C@@](O)(O2)C(=O)C(=O)N2CCCC[C@H]2C(=O)O[C@H]([C@H](C)C[C@@H]2CC[C@@H](OCCO)[C@H](OC)C2)CC(=O)[C@H](C)/C=C(\C)[C@@H](O)[C@@H](OC)C(=O)[C@H](C)C[C@H](C)/C=C/C=C/C=C/1C [Everolimus (RAD001)] | -0.00462 | 1.72
25 | CN(C)CC[C@@H](c1ccc(Cl)cc1)c1ccccn1 | 0.307 | 0.588
26 | COc1ccc2[nH]cc(CCNC(C)=O)c2c1 [Melatonin] | 0.484 | 0.734
27 | CC(=O)OCC(=O)NCCCOc1cccc(CN2CCCCC2)c1 [Roxatidine acetate HCl] | 0.438 | 0.76
28 | O=C(c1ccc(OCCN2CCCCC2)cc1)c1c(-c2ccc(O)cc2)sc2cc(O)ccc12 | -0.00866 | 0.747
29 | Cc1noc(NS(=O)(=O)c2ccc(N)cc2)c1C | 0.025 | 0.437
30 | CCN(Cc1ccncc1)C(=O)C(CO)c1ccccc1 (stereo not given) | 0.402 | 0.607
